Reference: PubChem BioAssay (NCATS)
Where “and” joins values, the source holds several entries; their conditions need not be identical. Identical values can stand only once. Records with an inconclusive call do not appear. Calls of active or inactive are those of the source. Unless noted, calls follow the shape of the dose curve; as a rule, active = well fitted curve in the direction sought with a large enough effect; inconclusive = small, poorly fitted or top-dose-only effect, or another doubt; inactive = no such curve, though single readings can be large; an effect the other way counts as inactive or inconclusive.

Tests used:
[1] = biological target: Cellular tumor antigen p53 (Homo sapiens) (UniProt P04637); test: Primary qHTS for small molecule compounds that upregulate eGFP-tagged delta133p53alpha (in N-terminal) cells. (AID 2060322); details: NCI-H358 eGFP-delta133p53alpha fluorescence, 24 h; activation: hits give high values; also: nearly all actives have a fitted effect of over 75% in size; also: potency is read from the fitted curve at half-maximal effect;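 as to activation: series mostly up to about 56 µM; 0% = DMSO vehicle and 100% = reference activator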
Cellular tumor antigen p53 (Homo sapiens), sequence (P04637 whole entry, looked up): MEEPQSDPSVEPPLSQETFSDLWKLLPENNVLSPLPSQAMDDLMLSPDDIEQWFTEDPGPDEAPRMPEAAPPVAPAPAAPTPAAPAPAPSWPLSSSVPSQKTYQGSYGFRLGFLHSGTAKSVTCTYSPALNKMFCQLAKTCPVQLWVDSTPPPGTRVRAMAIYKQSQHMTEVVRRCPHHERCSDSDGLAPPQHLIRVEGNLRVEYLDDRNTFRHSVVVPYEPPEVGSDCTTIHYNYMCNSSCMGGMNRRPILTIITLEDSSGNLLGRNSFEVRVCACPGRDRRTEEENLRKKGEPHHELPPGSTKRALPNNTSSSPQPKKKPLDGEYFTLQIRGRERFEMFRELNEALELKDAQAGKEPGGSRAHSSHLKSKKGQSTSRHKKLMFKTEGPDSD
In short: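 NCI-H358 cells pre-induced 24 h with 10 ng/ml doxycycline to express N-terminal eGFP-delta133p53alpha, then dosed 24 h at 37C without doxycycline; fixed, Hoechst-stained, GFP intensity by laser scanning cytometry, normalized to DMSO (0%) and 57.5 uM 5-azacytidine (100%).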

[2] = biological target: Aldehyde dehydrogenase, mitochondrial (Homo sapiens) (UniProt P05091); test: qHTS for Inhibitors of the Aldehyde Dehydrogenase Family (ALDH2) Validation screens (AID 2061302; active = well fitted inhibition curve with a large enough effect; title and protocol of this record describe different tests; also: potency is read from the fitted curve at half-maximal effect;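 as to activity change, negative = inhibition: plate controls were DMSO vehicle for no effect and maximal DPI positive control response for full effect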)
[3] = biological target: Retinaldehyde dehydrogenase 3 (Homo sapiens) (UniProt P47895); test: qHTS for Inhibitors of the Aldehyde Dehydrogenase Family (ALDH1A3) Validation screen (AID 2061312); also: % is scaled to controls: 0 for no effect and ±100 for the full control effect; nearly all actives have a fitted effect of over 45% in size
[4] = BET inhibitor-based combinations targeting novel dependencies in MECOM-rearranged (r) AML: SET-2 cell line (AID 2202231); details: SET-2 AML cells viability, CellTiter-Glo luminescence, 48 h; viability: hits give low values, concentration not given here; also: nearly all actives have a fitted effect of over 35% in size; also: potency is read from the fitted curve at half-maximal effect;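 as to viability: plate controls were DMSO treated cells for no effect and wells without cells for full effect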
In short: (§1)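 Readout: CellTiter-Glo luminescence. Exposure: 48 h, 11 concentrations, 500 cells/well. Metric: AUC and within-line Z-AUC after DMSO/empty-well normalization.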

[5] = BET inhibitor-based combinations targeting novel dependencies in MECOM-rearranged (r) AML: OCI-AML3 cell line (AID 2202232); details: Potency: OCI-AML3 viability; also: nearly all actives have a fitted effect of over 35% in size; also: potency is read from the fitted curve at half-maximal effect
In short: as §1

[6] = BET inhibitor-based combinations targeting novel dependencies in MECOM-rearranged (r) AML: MV-4-11 cell line (AID 2202233); also: nearly all actives have a fitted effect of over 45% in size; also: potency is read from the fitted curve at half-maximal effect
In short: (§2)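 Seeding density was 500 cells/well, and drug exposure lasted 48 hr under standard culture conditions. Read-out used CellTiter-Glo reagent with a 15 min room-temperature incubation before luminescence measurement; AUC and Z-AUC summarize the normalized responses.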

[7] = BET inhibitor-based combinations targeting novel dependencies in MECOM-rearranged (r) AML: HNT-34 cell line (AID 2202234); also: nearly all actives have a fitted effect of over 35% in size; also: potency is read from the fitted curve at half-maximal effect
In short: as §2

[8] = BET inhibitor-based combinations targeting novel dependencies in MECOM-rearranged (r) AML: AML-191 cell line (AID 2202236; also: nearly all actives have a fitted effect of over 35% in size; also: potency is read from the fitted curve at half-maximal effect)
In short: as §1

[9] = BET inhibitor-based combinations targeting novel dependencies in MECOM-rearranged (r) AML: AML-194 cell line (AID 2202237;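 also: plate controls were vehicle wells for no effect and wells without cells for full effect; nearly all actives have a fitted effect of over 40% in size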)
In short: as §1

[10] = biological target: Aldehyde dehydrogenase, mitochondrial (Homo sapiens) (UniProt P05091); test: qHTS for Inhibitors of the Aldehyde Dehydrogenase Family (ALDH2) Confirmatory screens (AID 2061303; active = well fitted inhibition curve with a large enough effect; title and protocol of this record describe different tests; also: % is scaled to controls: 0 for no effect and ±100 for the full control effect; nearly all actives have a fitted effect of over 45% in size)
[11] = qHTS for Inhibitors of the Aldehyde Dehydrogenase Family (ALDH1A2, ALDH1A3, ALDH2, ALDH3A1) (AID 2061307); also: nearly all actives have a fitted effect of over 50% in size; as to activity change, negative = inhibition: % is scaled to controls: 0 for no effect and ±100 for the full control effect
[12] = biological target: Aldehyde dehydrogenase, mitochondrial (Homo sapiens) (UniProt P05091); test: qHTS for Inhibitors of the Aldehyde Dehydrogenase Family (ALDH2) Primary screen (AID 2061308);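 also: plate controls were vehicle for no effect and reference inhibitor for full effect; nearly all actives have a fitted effect of over 55% in size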
[13] = biological target: Retinaldehyde dehydrogenase 3 (Homo sapiens) (UniProt P47895); test: qHTS for Inhibitors of the Aldehyde Dehydrogenase Family (ALDH1A3) Confirmatory screens (AID 2061311); also: nearly all actives have a fitted effect of over 60% in size; also: potency is read from the fitted curve at half-maximal effect; as to activity change, negative = inhibition: % is scaled to controls: 0 for no effect and ±100 for the full control effect
[14] = BET inhibitor-based combinations targeting novel dependencies in MECOM-rearranged (r) AML: UCSD-AML1 cell line (AID 2202235);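 also: series mostly up to about 46 µM; plate controls were DMSO vehicle wells for no effect and blank wells for full effect; nearly all actives have a fitted effect of over 40% in size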
In short: as §2

[15] = biological target: Retinal dehydrogenase 2 (Homo sapiens) (UniProt O94788); test: qHTS for Inhibitors of the Aldehyde Dehydrogenase Family (ALDH1A2) Confirmation screens (AID 2061314); also: nearly all actives have a fitted effect of over 65% in size; also: potency is read from the fitted curve at half-maximal effect
[16] = biological target: Aldehyde dehydrogenase 1A1 (Homo sapiens) (UniProt P00352); test: qHTS for Inhibitors of the Aldehyde Dehydrogenase Family (ALDH1A1) Confirmatory screens (AID 2061316); also: nearly all actives have a fitted effect of over 65% in size; also: potency is read from the fitted curve at half-maximal effect; as to activity change, negative = inhibition: % is scaled to controls: 0 for no effect and ±100 for the full control effect
[17] = biological target: Retinaldehyde dehydrogenase 3 (Homo sapiens) (UniProt P47895); test: qHTS for Inhibitors of the Aldehyde Dehydrogenase Family (ALDH1A3) Primary screen (AID 2061315); also: potency is read from the fitted curve at half-maximal effect;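 as to activity change, negative = inhibition: plate controls were DMSO vehicle for no effect and reference inhibitor for full effect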

O=c1cc(-c2ccc(O)cc2)oc2cc(O)cc(O)c12
inactive: activation [1] -19.8% and -40.1% | Potency [2] | Potency [3]

CC(C(=O)O)c1cccc(C(=O)c2ccccc2)c1 (centres undefined)
inactive: activation [1] 8.47% and 8.5% and -11% | Potency [2] | Potency [3] | viability [4] 117% | Potency [5] | Potency [6] | Potency [7] | Potency [8] | Potency [9]

COc1cc2c3c(cc4ccccc4c3c1O)NC2=O
active: Potency [13] 14.2 µM
inactive: activation [1] -8.93% | Potency [10] | Potency [11] | Potency [12]

C[C@H](Cc1ccc(O)c(O)c1)[C@@H](C)Cc1ccc(O)c(O)c1
active: Potency [2] 15.8 µM | Potency [5] 3.32 µM | Potency [6] 2.95 µM | Potency [7] 8.33 µM | Potency [8] 11.8 µM
inactive: activation [1] 8.19%

OCC1NCC(O)C(O)C1O (centres undefined)
inactive: activation [1] -36.6% | Potency [2] | Potency [3]

O=c1[nH]cc(F)c(=O)[nH]1
inactive: activation [1] -32.6% and 6.33% | Potency [2] | Potency [3]
active: Potency [4] 10.5 µM | Potency [6] 6.61 µM

COC(=O)C(C)(N)Cc1ccc(O)cc1 (centres undefined)
inactive: activation [1] -5.7% | Potency [2] | Potency [3]

NC(CO)C(=O)NNCc1ccc(O)c(O)c1O (centres undefined)
inactive: activation [1] -10.9% and -15.4% and 9.06% | Potency [2] | Potency [6] | Potency [7] | Potency [14] | Potency [9]

Cn1cc(-c2ccncc2)c(-c2ccc(OCc3ccc4ccccc4n3)cc2)n1
active: Potency [7] 23.5 µM

Cc1ccc(CN2CCNCC2)cc1NC(=O)CNc1ccc(F)c(F)c1
inactive: Potency [7]

COc1ccc2c(OC)c3ccoc3nc2c1OC
inactive: activation [1] -3.05% | Potency [12]
active: Potency [11] 28.2 µM | Potency [13] 4 µM | Potency [15] 0.896 µM | Potency [16] 2.83 µM

OC[C@H]1O[C@@H](O[C@H]2[C@H](O)[C@@H](CO)O[C@@H](OCc3ccccc3)[C@@H]2O[C@@H]2OC[C@](O)(CO)[C@H]2O)[C@H](O)[C@@H](O)[C@@H]1O
active: Potency [13] 12.3 µM
inactive: activation [1] -11.5% | Potency [11] | Potency [12]

CCN(Cc1cc(Nc2nc(C)cn3c(-c4cn[nH]c4)cnc23)sn1)C(C)(C)CO
active: Potency [1] 16.9 µM | Potency [13] 12.7 µM | Potency [15] 31.8 µM
inactive: Potency [11] | Potency [12] | Potency [17]

Clc1ccc2ncc(-c3cccc(NC4CNC4)n3)n2c1
inactive: activation [1] 11% | Potency [11] | Potency [12] | Potency [13] | Potency [17] | viability [4] 115% | Potency [5] | Potency [6] | Potency [7] | Potency [8] | Potency [9]

COc1ccc2c(c1)O[C@H](O[C@@H]1O[C@H](CO)[C@@H](O)[C@H](O)[C@H]1O)C(=O)N2
active: Potency [13] 13.9 µM | Potency [17] 6.31 µM
inactive: activation [1] -12.5% | Potency [11] | Potency [12]

CC[C@@H](Nc1c(Nc2cccc(C(=O)N(C)C)c2O)c(=O)c1=O)c1cc(C(C)C)co1
inactive: activation [1] -2.39% | Potency [12] | Potency [3] | Potency [15] | Potency [16]
active: Potency [11] 5.62 µM and 7.08 µM

O=C(O)c1cc(-c2c(-c3ccccc3)nn3ccccc23)n[nH]c1=O
inactive: activation [1] -0.333% | Potency [11] | Potency [12] | Potency [17]

O=C(O)c1ccccc1C(=O)Nc1ccc(-c2ccccc2)cc1
inactive: activation [1] -8.49% and 5.67% | Potency [11] | Potency [12] | activity change, negative = inhibition [13] -21.1% [at 0.0073 µM] | Potency [17] | viability [4] 116% | Potency [6] | Potency [7] | Potency [14] | Potency [8] | Potency [9]
active: Potency [15] 10.1 µM

O=C(NCc1ccc(S(=O)(=O)c2cc(F)cc(F)c2)cc1)c1ccc2nccn2c1
active: Potency [11] 10.1 µM | Potency [16] 11.3 µM
inactive: activation [1] 17.2% | Potency [12] | Potency [3] | Potency [15] | Potency [17]

O=C(O)c1cc(C(F)(F)F)ccc1N1CC[C@H](OCc2ccccn2)C1
inactive: activation [1] -17% | Potency [11] | Potency [12] | Potency [13] | Potency [17] | Potency [16]

CC/C=C/C(O)C(O)C1=C(C)C(=O)C2(O1)C(=O)NC(OC)(C(=O)c1ccccc1)C2O (centres undefined)
inactive: activation [1] 15.3% | Potency [11] | Potency [12] | Potency [15] | Potency [17]

Cc1cc(C)c2c(N)c(C(=O)NCc3ccc(Cl)cc3)sc2n1
active: Potency [11] 1.12 µM | Potency [16] 14.2 µM
inactive: activation [1] 13.4% | Potency [12] | Potency [17]
